Records with an inconclusive call do not appear. Unmarked numbers belong to inactive results. Calls of active or inactive are those of the source. The call rests on the fitted dose curve.

The values below come from PubChem BioAssay (Tox21).
On the % scale 0 is the no-effect control and ±100 the full control effect; potency means the concentration at half of the fitted maximal effect.

The target in the assay is Retinoic acid receptor RXR-alpha (Homo sapiens) (UniProt P19793). In words: qHTS assay to identify small molecule agonists of the RXR signaling pathway (AID 1159527). Further: nearly all actives have a fitted effect of over 35% in size. The settings on record: HEK293T RXRa-UAS-bla, beta-lactamase ratio, 16 h; series mostly up to 76.8 µM; activation: at the top concentration. From the text: U.S. Tox21 Program National Center for Advancing Translational Sciences [NCATS] NIH Chemical Genomics Center [NCGC] U.S. Environmental Protection Agency [EPA] National Institutes of Environmental Health Sciences [NIEHS] National Toxicology Program [NTP] U.S. Food and Drug Administration [FDA] Tox21 Assay Overview: The Retinoid X receptor (RXR), a nuclear hormone receptor expressed in liver, spleen, placenta, epidermis, central nervous system. These receptors are able to form homo and heterodimers with other nuclear receptors and due to this heterodimerizing ability, RXR functions as master regulators producing diverse physiological effects. Three subtypes of RXR exist; alpha, beta and gamma. Retinoid X receptor alpha (RXR-alpha) has potential roles in metabolic signaling pathways, skin alopecia, dermal cysts, cardiac development, insulin sensitization etc. Therefore screening environmental chemicals on RXR-alpha signaling can be used for the studies focused on such therapeutic applications. For quantification of RXR-alpha ligands signaling, GeneBLAzer RXR alpha-UAS-bla HEK 293T (Life Technologies, Carlsbad, CA) cells containing a beta-lactamase reporter-gene under control of Retinoid X receptor-alpha response element were used to screen Tox21 10K library.
Retinoic acid receptor RXR-alpha (Homo sapiens), sequence (P19793 whole entry, looked up): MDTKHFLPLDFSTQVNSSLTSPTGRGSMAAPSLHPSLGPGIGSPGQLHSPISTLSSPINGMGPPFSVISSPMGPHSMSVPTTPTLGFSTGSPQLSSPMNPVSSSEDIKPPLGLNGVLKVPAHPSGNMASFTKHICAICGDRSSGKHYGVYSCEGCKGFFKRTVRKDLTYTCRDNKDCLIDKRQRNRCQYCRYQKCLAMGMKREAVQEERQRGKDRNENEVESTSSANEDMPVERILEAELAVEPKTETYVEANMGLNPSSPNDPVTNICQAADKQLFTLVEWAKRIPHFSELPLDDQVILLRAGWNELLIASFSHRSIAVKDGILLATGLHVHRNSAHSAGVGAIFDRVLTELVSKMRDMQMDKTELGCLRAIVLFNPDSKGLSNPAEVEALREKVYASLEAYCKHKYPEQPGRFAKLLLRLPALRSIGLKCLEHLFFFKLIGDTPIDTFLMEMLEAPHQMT
Tox21 Assay Protocol Summary: RXR-alpha HEK 293T cells were dispensed at 2,000 cells/6 uL of assay medium containing 2% charcoal-stripped FBS using a Multidrop Combi (ThermoFisher Scientific, Waltham, MA) dispenser. The assay was performed in black wall/clear-bottom 1536-well plates (Greiner Bio-One North America Inc. Monroe, NC). 9-cis retinoic acid was used as a positive control in the agonist mode screen. After the assay plates were incubated at 37 C and 5% CO2 for 5 hr, 23 nL of compounds dissolved in DMSO, positive controls or DMSO only were transferred to the assay plate by a Pintool station (Kalypsys, San Diego, CA). The assay plates were incubated at 37 C and 5% CO2 for 16 hr. One uL of LiveBLAzer B/G FRET substrate (Life Technologies) was added using a Flying Reagent Dispenser (Aurora Discovery, San Diego, CA) and the plates were incubated at room temperature for 2 hr. Fluorescence intensity (405 nm excitation, 460/530 nm emission) was measured using an Envision plate reader (PerkinElmer, Shelton, CT).
On the technique in general: qHTS replaces the single test concentration by a dilution series.
Regarding `Oc1ccc(Cl)cc1Cc1cc(Cl)ccc1O`, the Potency result was “inactive”.

As to `CC[C@@H](N)CO`, the “activation” value is 8.28%.

In the case of `CCC(CO)(CO)COCC(CC)(CO)CO`, the “activation” value was 11.7%.

Regarding `C=CC(=O)OCCCCCCCC`, the “activation” value was 5.99%.

For the compound `CCC(C)(Oc1ccc(C2(c3ccc(OC(C)(CC)C(=O)O)cc3)CCCCC2)cc1)C(=O)O` (stereo not given), the “activation” value was 3.36% [at 35.3 µM].

In the case of `CCC(=O)/C=C/C1C(C)=CCCC1(C)C` (stereo not given), the Potency result was “inactive”.

`CCCNC(C)C(=O)Nc1ccccc1C` (stereo not given): the “activation” value was 11.1% [at 35.3 µM].

Consider `c1ccc2n[nH]nc2c1`, for which the Potency result is “inactive”.

For `CCn1c2ccccc2c2cc(N)ccc21`, the “activation” value is -18.5%.

Take `CC(=O)OCC1=C(C(=O)O)N2C(=O)[C@@H](NC(=O)Cc3cccs3)[C@H]2SC1`: the “activation” value was 0.87% [at 35.3 µM].

For `CC(C(O)c1ccc(O)cc1)N1CCC(Cc2ccccc2)CC1` (stereo not given), the “activation” value was -1.22% [at 35.3 µM].

For `OCC(CO)N[C@H]1C[C@](O)(CO)[C@@H](O)[C@H](O)[C@H]1O`, the “activation” value is 9.06% [at 35.3 µM].

For `CC(C)(C)NCC(O)c1cc(O)cc(O)c1` (stereo not given), the “activation” value was 2.12% [at 35.3 µM].

In the case of `CCCCCCCCCCCCCCCCCl`, the activation was 0.473% [at 15.8 µM].

For the compound `NC(Cc1ccc(Cl)cc1)C(=O)O` (stereo not given), the activation was -0.301% [at 0.29 µM].

On to `CCCC(=O)c1ccccc1`, for which the “activation” value was 3.95%.

Take `Cc1cccc2n[nH]nc12`: the Potency result was “inactive”.

In the case of `Cc1cc(C2(c3cc(C)c(O)cc3C)OS(=O)(=O)c3ccccc32)c(C)cc1O`, the “activation” value is 12.8%.

Regarding `Cc1occc(=O)c1OC(=O)C(C)C`, the “activation” value was -6.58%.

Turning to `BrC1CCC(Br)C(Br)CCC(Br)C(Br)CCC1Br` (stereo not given), the “activation” value is -13.1%.

As to `COc1nc(C)nc(Cl)c1NC1=NCCN1`, the “activation” value was 2.85% [at 35.3 µM].

As for `O=C(O)c1cc(Cl)cc(Cl)c1`, the “activation” value was -0.0592%.

For the compound `O=c1n(CC2CO2)c(=O)n(CC2CO2)c(=O)n1CC1CO1` (stereo not given), the Potency was 3.89 µM (active).

`CCCCN(CCO)CCCC`: the “activation” value is 5.5%.

Take `COC(=O)c1cccc(C(=O)OC)c1`: the Potency result is “inactive”.

For `OCCN1CCNCC1`, the Potency entry was “inactive”.

As to `CCN(CC)C(=O)Nc1ccc(OCC(O)CNC(C)(C)C)c(C(C)=O)c1` (stereo not given), the “activation” value was -0.998% [at 35.3 µM].

In the case of `O=C1Nc2ccccc2C1(c1ccc(O)cc1)c1ccc(O)cc1`, the “activation” value was -13.5% [at 35.3 µM].

On to `CCN1CCCC1CNC(=O)c1cc(S(=O)(=O)CC)c(N)cc1OC` (stereo not given), for which the “activation” value was 3.74% [at 35.3 µM].

As to `O=Cc1ccc(Cl)cc1`, the “activation” value is -16.6%.

Regarding `O=C(O)c1cn(-c2ccc(F)cc2)c2cc(N3CCNCC3)c(F)cc2c1=O`, the Potency entry is “inactive”.

In the case of `O=S(=O)(O)c1ccc2nc(-c3ccccc3)[nH]c2c1`, the Potency entry was “inactive”.

Regarding `c1ccc2cc3c(ccc4ccccc43)cc2c1`, the “activation” value was 0.345%.

For the compound `CN1C(=O)c2ccc([N+](=O)[O-])cc2C1=O`, the “activation” value was 0.81%.

`Clc1ccc2c(c1)C(N1CCNCC1)=Nc1ccccc1O2`: the “activation” value is -11.9%.

On to `Cc1cccc([N+](=O)[O-])c1C(=O)O`, for which the “activation” value is -3.58%.

`O=C(O)c1cccc(C(=O)O)c1`: the “activation” value is 10.5%.

Consider `C=CS(=O)(=O)O`, for which the “activation” value is -10.1%.

As for `NCCO`, the “activation” value is 11.1%.

Take `CC(C)(C)NCC(O)COc1ccccc1OCC1CCCO1` (stereo not given): the “activation” value was 4.42% [at 35.3 µM].
